These results are taken from PubChem BioAssay.

The target of assay [1] is PEG-3 (UniProt Q6IN02). In words: Peg3 promoter luciferase inhibitors, potency, dose response, cell-based, HeLa, CREF/GAPDH counter-screen panel (AID 624167). As to conditions: CREF/GAPDH counter-screens; HeLa PEG-Prom luciferase reporter, overnight, run 1, dose range 1, at 100 µM (top of the series) unless noted; in the data active = activity above about 50%; inactive = the rest.
Assay [2] concerns the target PEG-3 (UniProt Q6IN02). The description is as above. The conditions noted are these: CREF/GAPDH counter-screens; HeLa PEG-Prom luciferase reporter, overnight, run 2, dose range 1, at 100 µM (top of the series) unless noted. (In general: A counterscreen serves to expose hits that act by an unwanted route or on another target.)
Assay [3] has as its system Rat fibroblasts (CREF). The description is as above. As to conditions: CREF/GAPDH counter-screens; run 1, dose range 1, at 100 µM (top of the series).
In assay [4] the test system is Rat fibroblasts (CREF). The assay is described as above. As to conditions: CREF/GAPDH counter-screens; run 2, dose range 1, at 100 µM (top of the series).
In assay [5] the target is Tumor necrosis factor receptor superfamily member 10B (Homo sapiens) (UniProt O14763). In words: caspase-8 TRAIL sensitization, hit retest, confirmation, cell-based, NB7+caspase-8, with/without TRAIL, luminescence panel (AID 651596). The conditions noted are these: NB7 neuroblastoma + caspase-8, TRAIL sensitization, luminescence viability, with TRAIL, mean of runs, at 10 µM, stronger effect = higher value.

Experiment in assay [6]: as above
As to conditions: NB7 neuroblastoma + caspase-8, without TRAIL, luminescence viability, without TRAIL, mean of runs, at 10 µM.

Assay [7] in a line: inhibitors of PAF-induced NFkB signaling in CF airway cells, dose response, cell-based, uHTS hits, panel, cytotoxicity readout (AID 624344). As to conditions: CF bronchial epithelial cells, PAF-induced NFkB reporter inhibition, with PAF, run 1; at 79 µM (top of the series) unless noted.
Experiment in assay [8]: as above
As to conditions: CF bronchial epithelial cells, PAF-induced NFkB reporter inhibition, with PAF, run 2; at 79 µM (top of the series) unless noted.

PEG-3, sequence (Q6IN02 whole entry, looked up): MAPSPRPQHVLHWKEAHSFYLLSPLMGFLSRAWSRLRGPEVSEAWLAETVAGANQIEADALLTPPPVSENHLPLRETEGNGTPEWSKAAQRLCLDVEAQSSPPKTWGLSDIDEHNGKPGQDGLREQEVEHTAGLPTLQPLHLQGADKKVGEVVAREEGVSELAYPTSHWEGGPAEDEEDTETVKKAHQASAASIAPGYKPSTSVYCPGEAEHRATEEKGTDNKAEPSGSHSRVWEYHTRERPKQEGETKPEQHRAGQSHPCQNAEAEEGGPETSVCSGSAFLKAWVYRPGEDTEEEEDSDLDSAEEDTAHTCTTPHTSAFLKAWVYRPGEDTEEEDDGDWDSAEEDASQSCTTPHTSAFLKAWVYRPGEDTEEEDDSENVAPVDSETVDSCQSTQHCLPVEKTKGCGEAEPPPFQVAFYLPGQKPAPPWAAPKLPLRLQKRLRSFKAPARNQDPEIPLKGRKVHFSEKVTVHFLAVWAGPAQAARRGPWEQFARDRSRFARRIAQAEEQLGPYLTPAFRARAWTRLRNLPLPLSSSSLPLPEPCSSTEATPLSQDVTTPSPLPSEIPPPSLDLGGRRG
Tumor necrosis factor receptor superfamily member 10B (Homo sapiens), sequence (O14763 whole entry, looked up): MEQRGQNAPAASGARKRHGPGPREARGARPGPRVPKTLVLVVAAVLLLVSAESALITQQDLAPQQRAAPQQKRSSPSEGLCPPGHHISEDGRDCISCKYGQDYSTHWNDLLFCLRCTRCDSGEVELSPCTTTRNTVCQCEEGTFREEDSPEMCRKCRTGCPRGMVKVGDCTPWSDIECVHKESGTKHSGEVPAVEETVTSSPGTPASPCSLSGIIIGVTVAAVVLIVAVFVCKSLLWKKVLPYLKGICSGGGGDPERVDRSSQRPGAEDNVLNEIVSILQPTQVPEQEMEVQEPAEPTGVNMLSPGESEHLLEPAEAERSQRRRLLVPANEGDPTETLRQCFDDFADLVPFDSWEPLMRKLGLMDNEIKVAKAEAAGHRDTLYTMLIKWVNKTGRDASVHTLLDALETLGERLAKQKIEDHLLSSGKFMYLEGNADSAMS

With `Cc1csc(NC(=O)c2ccc(N3CCCC3=O)cc2)n1`, the inhibition in the assay with PEG-3 [1] was determined as 88.6%; with PEG-3 [2] it was 78.1%; with Rat fibroblasts (CREF) [3], 88.8%; in the assay with Rat fibroblasts (CREF) [4], 90.4%. Further, the results for the activity in assay [5] and in assay [6] were 77.3% and 73.5%, respectively.
For `COc1ccc(Nc2nc(-c3ccccc3)nc3ccccc23)cc1S(=O)(=O)N1CCOCC1`, the inhibition with PEG-3 [1] was 61.7%; with PEG-3 [2], 59.1%; in assay [7], 97.7%; in assay [8], 106%. Moreover, the activity is 33% in assay [5] and 25.6% in assay [6].
As for `COc1nc(N)c(C#N)c(-c2ccc(N(C)CCC#N)cc2)c1C#N`, the inhibition was 52.9% with PEG-3 [1], 53% in the assay with PEG-3 [2], 97.1% [at 39.5 µM] in assay [7] and 84.4% [at 39.5 µM] in assay [8].
For `NC(=O)c1nsc(C(=O)N(c2ccccc2F)C(C(=O)NCc2ccc(F)cc2)c2ccc(O)cc2)c1N` (stereo not drawn) the same measures were 101%, 99.2%, 106% and 98.8%.
In the case of `O=C(NC1CCCCC1)C(c1cccnc1)N(C(=O)CCl)c1cccc(Cl)c1` (stereo not drawn), the inhibition with PEG-3 [1] came to 97.7%; with PEG-3 [2], 102%. Further, the activity in assay [5] is 99.3%; in assay [6], 99.5%.
As for `COc1cc(/C=N/O)ccc1OCc1ccc(C(=O)O)cc1`, the inhibition was found to be 88.6% in the assay with PEG-3 [1], 90.2% with PEG-3 [2], 92% in the assay with Rat fibroblasts (CREF) [3] and 91.3% with Rat fibroblasts (CREF) [4]. Moreover, the activity in assay [5] was 72.7%; in assay [6] it was 65.7%.
Take `FC(F)Sc1ccc(NC(=S)NC(c2ccccc2)c2ccccc2)cc1`: the inhibition came to 99.8% with PEG-3 [1], 96.5% with PEG-3 [2], 116% in assay [7] and 103% in assay [8].
On to `CS(=O)(=O)Nc1cccc(NC(=O)C2Cc3c(-c4cccc(F)c4)ccnc3O2)c1` (stereo not drawn), for which the inhibition was 77.9% [run 1, dose range 1, at 50 µM] with PEG-3 [1]; 85.4% with PEG-3 [2]; 17.8% with Rat fibroblasts (CREF) [3]; 29% in the assay with Rat fibroblasts (CREF) [4]. The activity is 75.5% in assay [5] and 73.2% in assay [6].
With `N/C(=N\OC(=O)c1ccccc1)C(C(=O)NOC(=O)c1ccccc1)C1CCCCC1` (stereo not drawn), the inhibition with PEG-3 [1] amounted to 98.8%; in the assay with PEG-3 [2] it was 102%. The values for the activity in assay [5] and in assay [6] were 97.6% and 94.9%, respectively.
Take `COc1cccc(-c2nnc3n2N=C(C(C)(C)C)CS3)c1`: the inhibition amounted to 98.1% with PEG-3 [1], 99% with PEG-3 [2], 105% in assay [7] and 114% in assay [8].

By inhibition is commonly meant the relative decrease from the control value, in per cent.
